According to PubChem BioAssay (NCATS):
Results filed as inconclusive are left out. Entries that show only a call come without a potency. Active and inactive are the calls of the source. Calls come from the whole dose curve; as a rule, active = well fitted curve in the direction sought with a large enough effect; inconclusive = small, poorly fitted or top-dose-only effect, or another doubt; inactive = no such curve, though single readings can be large; an effect the other way counts as inactive or inconclusive.

Key:
[1] = qHTS to identify inhibitors of the type 1 interferon - major histocompatibility complex class I in skeletal muscle: primary screen against the NCATS Pharmaceutical Collection (AID 1347407);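 note: luminescence of HiBiT knocked into endogenous HLA-B as interferon-induced MHC class I level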
Outline: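 Immortalized human myoblasts (C25cl48) with HiBiT knocked into endogenous HLA-B*08:01 were stimulated with 4.0 ng/ml IFN-beta and treated with compounds ([…] top 46 uM) for 24 hrs at 37 C. HiBiT lytic luminescence read.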

[2] = molecular target: Protein phosphatase 1D (Homo sapiens) (UniProt O15297); assay: RapidFire Mass Spectrometry qHTS Assay for Modulators of WT P53-Induced Phosphatase 1 (WIP1) (AID 1347424);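 note: amount of dephosphorylated VEPPL-S-QETFS peptide product formed by WIP1; series mostly up to about 63 µM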
Outline: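 RapidFire mass spectrometry measured dephosphorylated peptide after 5 min room-temperature reaction of 2 uM VEPPL-pS-QETFS with 10 nM WIP1 (50 mM Tris-HCl pH 7.5, 30 mM MgCl2, 0.1 mM EGTA, BSA), following 1 hr compound preincubation; 1 uM isotope-labelled product standard.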

[3] = qHTS to identify inhibitors of the type 1 interferon - major histocompatibility complex class I in skeletal muscle: primary screen against the NCATS Mechanism Interrogation Plate v5.0 (MIPE) Libary (AID 1347411); note: nearly all actives have a fitted effect of over 65% in size
Outline: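 HLA-B HiBit myoblasts, dexamethasone-free medium + 4 ng/ml IFN-b, 24 h compound, 11-pt 1:3 from 46 uM final. Readout: Nano-Glo HiBiT lytic luminescence after 10 min lysis, RT.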

Sequence of Protein phosphatase 1D (Homo sapiens) (O15297 whole entry, looked up): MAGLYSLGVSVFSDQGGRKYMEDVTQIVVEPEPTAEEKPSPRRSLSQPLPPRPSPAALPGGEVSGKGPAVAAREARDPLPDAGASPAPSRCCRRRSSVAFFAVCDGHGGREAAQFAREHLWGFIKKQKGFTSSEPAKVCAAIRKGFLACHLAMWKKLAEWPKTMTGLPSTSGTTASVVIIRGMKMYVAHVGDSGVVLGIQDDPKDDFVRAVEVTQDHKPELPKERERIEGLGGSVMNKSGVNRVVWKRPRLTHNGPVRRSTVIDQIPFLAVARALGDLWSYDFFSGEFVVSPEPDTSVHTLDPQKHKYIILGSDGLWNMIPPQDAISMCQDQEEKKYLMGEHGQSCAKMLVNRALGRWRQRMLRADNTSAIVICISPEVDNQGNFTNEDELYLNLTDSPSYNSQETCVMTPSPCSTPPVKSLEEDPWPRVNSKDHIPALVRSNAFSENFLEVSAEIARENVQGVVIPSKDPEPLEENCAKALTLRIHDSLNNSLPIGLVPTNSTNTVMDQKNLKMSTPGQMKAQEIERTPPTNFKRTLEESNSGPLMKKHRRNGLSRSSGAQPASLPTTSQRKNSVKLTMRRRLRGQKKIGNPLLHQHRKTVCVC

| Structure (SMILES) | outcome [1] | Potency [2] | Potency [3] |
| --- | --- | --- | --- |
| S=C(SSC(=S)N1CCCCC1)N1CCCCC1 | inactive | inactive | – |
| CCO/N=C(\CC)C1=C(O)CC(c2c(C)cc(C)cc2C)CC1=O (stereo not drawn) | inactive | inactive | – |
| CCC(=O)O[C@@H]1C=C2CCC3C(CCC4(C)C3CC[C@@H]4OC(=O)CC)C2CC1 (stereo partly drawn) | inactive | inactive | – |
| Nc1ccc(Sc2ccc(N)cc2)cc1 | inactive | inactive | – |
| Nc1ccc(Cl)cc1 | inactive | inactive | – |
| O=C(O)C(Cl)Cl | inactive | inactive | – |
| CN1[C@H]2CC(O)C[C@H]1[C@H]1O[C@H]12 (stereo partly drawn) | – | – | inactive |
